Reference: the supplement of paper PMC8387472

Legend:
Settings in all cases: mESC; 2uM; 72 h treatment, harvest day 5
Kenpaullone = compound: O=C1Cc2c([nH]c3ccc(Br)cc23)-c2ccccc2N1 [Kenpaullone]; assay: fraction of microhomology deletions among edited reads; higher = more MH deletions
Genistein = compound: O=c1c(-c2ccc(O)cc2)coc2cc(O)cc(O)c12 [Genistein]; assay: as above
[1] = compound: O=c1cc(N2CCOCC2)oc2c(-c3ccc4c(c3)OCCO4)csc12; assay: as above
Mercaptopurine (6-MP) = compound: S=c1[nH]cnc2nc[nH]c12 [Mercaptopurine (6-MP)]; assay: as above
[2] = compound: S=c1nc[nH]c2nc[nH]c12 [6-Mercaptopurine (6-MP) Monohydrate]; assay: as above
[3] = compound: CC(=O)O/N=C1\C(=O)N(Cc2cc(Cl)ccc2Cl)c2ccc(Cl)cc21; assay: fraction of 1-bp insertions among edited reads; higher = more 1-bp insertion outcomes
[4] = compound: CC(C)(C#N)c1ccc(N2C(=O)OCc3cnc4ccc(-c5cnc6ccccc6c5)cc4c32)cc1; assay: as above
[5] = compound: CCCCOc1c(C(=O)c2c(F)cc(C)cc2F)c[nH]c2nncc1-2; assay: as above
[6] = compound: CCN1CCN(CC(=O)Nc2ccc(-c3cccc4c(=O)cc(N5CCOCC5)oc34)c3sc4ccccc4c23)CC1; assay: as above
[7] = compound: CCc1c2c(nc3ccc(OC(=O)N4CCC(N5CCCCC5)CC4)cc13)-c1cc3c(c(=O)n1C2)COC(=O)[C@]3(O)CC [Irinotecan HCl Trihydrate]; assay: as above
[8] = compound: CCn1c(=O)c(-c2ccc(Cl)cc2Cl)cc2cnc(Nc3ccc(N4CCNCC4)c(F)c3)nc21; assay: as above
[9] = compound: CNc1ccc([N+](=O)[O-])c(Nc2ccc3[nH]ncc3c2)n1; assay: as above
Rifapentine = compound: CO[C@H]1/C=C/O[C@@]2(C)Oc3c(C)c(O)c4c(O)c(c(/C=N/N5CCN(C6CCCC6)CC5)c(O)c4c3C2=O)NC(=O)/C(C)=C\C=C\[C@H](C)[C@H](O)[C@@H](C)[C@@H](O)[C@@H](C)[C@H](OC(C)=O)[C@@H]1C [Rifapentine]; assay: as above
[10] = compound: COc1ccccc1-c1cc(Nc2cccc(CS(N)(=O)=O)c2)ncn1; assay: as above
[11] = compound: C[C@@H]1CN(CC(=O)Nc2ccc3c(c2)Cc2cccc(-c4cc(=O)cc(N5CCOCC5)o4)c2S3)C[C@H](C)O1; assay: as above
[12] = compound: Cc1cc(C)nc(SCC(=O)Nc2ncc(Cc3cccc4ccccc34)s2)n1; assay: as above
[13] = compound: Cc1ccc(C(=O)NCCCCCC(=O)Nc2ccccc2N)cc1; assay: as above
[14] = compound: Cc1cccc(CC(=O)N2CCc3c2ccc(-c2cn(C)c4ncnc(N)c24)c3F)n1; assay: as above
[15] = compound: NC(=O)c1ccc2nc(-c3ccc(Oc4ccc(Cl)cc4)cc3)[nH]c2c1 [Chk 2 inhibitor II (BML-277)]; assay: as above
Tucidinostat (Chidamide) = compound: Nc1cc(F)ccc1NC(=O)c1ccc(CNC(=O)/C=C/c2cccnc2)cc1 [Tucidinostat (Chidamide)]; assay: as above

Target	fraction of microhomology deletions among edited reads (Kenpaullone)	fraction of microhomology deletions among edited reads (Genistein)	fraction of microhomology deletions among edited reads [1]	fraction of microhomology deletions among edited reads (Mercaptopurine (6-MP))	fraction of microhomology deletions among edited reads [2]	fraction of 1-bp insertions among edited reads [3]	fraction of 1-bp insertions among edited reads [4]	fraction of 1-bp insertions among edited reads [5]	fraction of 1-bp insertions among edited reads [6]	fraction of 1-bp insertions among edited reads [7]	fraction of 1-bp insertions among edited reads [8]	fraction of 1-bp insertions among edited reads [9]	fraction of 1-bp insertions among edited reads (Rifapentine)	fraction of 1-bp insertions among edited reads [10]	fraction of 1-bp insertions among edited reads [11]	fraction of 1-bp insertions among edited reads [12]	fraction of 1-bp insertions among edited reads [13]	fraction of 1-bp insertions among edited reads [14]	fraction of 1-bp insertions among edited reads [15]	fraction of 1-bp insertions among edited reads (Tucidinostat (Chidamide))
41.0 (DMSO control at this site: 1-bp insertion 0.022, MH deletion 0.754, edited 0.115) AAAGAGACAGCAGGTATGAATCCATCTTCCTGACCCTTGGGACCAGCCGGGGCAGTGAAGC	0.672	0.753	0.762	0.701	0.674	0.0367	0.0302	0.0252	0.0166	0.0367	0.0239	0.0181	0.018	0.0187	0.0495	0.0288	0.0318	0.0382	0.0265	0.0195
26.0 (DMSO control at this site: 1-bp insertion 0.518, MH deletion 0.262, edited 0.026) AGGGCGCGCCCCACGCACTCTGCGGCAAGTCCCTCTGCGGCAAGTCCTCGGCCCGGAAGAC	0.244	0.296	0.338	0.311	0.297	0.507	0.45	0.513	0.131	0.466	0.484	0.558	0.515	0.49	0.691	0.495	0.494	0.525	0.452	0.5
23.0 AGAACAAAGCGCTCATATAACGATATGGGGGGTTATGGGGGGTTGAATTGCTTCAGCACGA												0.00131								
8.0 GCATGCGTGTTTTGGGACAATGTAGTATACATTTGGGAGGCTCTCAGCTTTTCCCAATAAA	0.0098				0.00885	0.443	0.455	0.303								0.418				0.257
29.0 (DMSO control at this site: 1-bp insertion 0.084, MH deletion 0.745, edited 0.133) TTGATGAACTTCCTCTTCTTCTCATGTCTCCGGTCTCCGGTAGGCCACGTGCATGGCCACT	0.631	0.718	0.735	0.669	0.633	0.0853	0.0763	0.0825	0.0366	0.0846	0.0597	0.0921	0.0712	0.106	0.339	0.0918	0.0975	0.111	0.0639	0.122
33.0 (DMSO control at this site: 1-bp insertion 0.008, MH deletion 0.771, edited 0.112) CATTAAGAGCAGCTGCCGGCCCCCAAGTGGACAGAGCTGGCCCTGCTGATTCAACAGTGCA	0.726	0.732	0.737	0.699	0.692	0.0218	0.021	0.0356	0.018	0.0322	0.0229	0.0311	0.0305	0.0177	0.036	0.0245	0.0214	0.0211	0.0295	0.0189
22.0 (DMSO control at this site: 1-bp insertion 0.573, MH deletion 0.229, edited 0.045) CTGATGGTTGAAGGATTTAGCCGGGGTCCTAGACGCCGGGGTCCTAGACGAAAGGGCCACG	0.116	0.139	0.146	0.107	0.155	0.62	0.564	0.613	0.302	0.604	0.614	0.667	0.644	0.619	0.778	0.573	0.653	0.725	0.508	0.53
27.0 CCAGAATTAGAACATATCATCTGGACCCTTTTCCATCTGGACCCTTTTCCAGCACACCCTG	0.0808	0.0896	0.137	0.197	0.147	0.107	0.141	0.138		0.178		0.13	0.109	0.108		0.124	0.149			0.137
35.0 (DMSO control at this site: 1-bp insertion 0.01, MH deletion 0.72, edited 0.098) CCACTTTTAGAGAGGGTGAAAATCATCAGTTATCATCAGGGCAACAAATTGCTTTCTCCTA	0.683	0.77	0.809	0.684	0.657	0.0261	0.0309	0.00887	0.0214	0.0184	0.0264	0.00485	0.0103	0.0267	0.125	0.0279	0.0384	0.0134	0.0163	0.0535
4.0 (DMSO control at this site: 1-bp insertion 0.146, MH deletion 0.523, edited 0.125) ACGCCTTAGTGCACGAGTGACGGGATAATGTGGTCTCAGGTAATTGATAGGCTTCCAACTT	0.475	0.553	0.586	0.478	0.463	0.121	0.127	0.152	0.0339	0.116	0.102	0.165	0.101	0.15	0.416	0.132	0.145	0.167	0.102	0.171
